# Measurements published in PubChem BioAssay AID1159580 (chemical genetic matrix, 2015).
# Several values for one entry are separate records, joined by “and”; a condition that tells them apart may be missing. Equal entries are not always repeated. Screen size: about 5,500 compounds; about 2,000 (36%) were called active. Roughly 18% stayed inconclusive and do not appear here. This is one part of the list. Values without a mark were called inactive. Rule as the data show it: active = normalized growth mostly below about 0.91 (no sharp cut-off); inconclusive = no clear call, values can overlap the other calls; inactive = mostly above about 0.92.
# Assay: chemical genetic growth profiling, strain panel (AID 1159580);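 also: tested at 20 µM; growth read once vehicle control cultures reached saturation at 30 °C; 1 = growth at the plate median or of vehicle wells; lower values mean less growth of the strain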
# Details: S. cerevisiae deletion strains, growth OD
structure (smiles),measurement,setting,value
O=C1OC(c2ccc(O)cc2)(c2ccc(O)cc2)c2ccccc21,normalized growth,"locus YAL013W, strain DEP1, stronger effect = lower value",0.999
same,normalized growth,"locus YAL021C, strain ccr4, stronger effect = lower value",0.977
same,normalized growth,"locus YAL026C, strain drs2, stronger effect = lower value",0.978
same,normalized growth,"locus YAL030W, strain snc1, stronger effect = lower value",0.994
same,normalized growth,"locus YBL061C, strain skt5, stronger effect = lower value",0.984
same,normalized growth,"locus YBR009C, strain hhf1, stronger effect = lower value",0.988
same,normalized growth,"locus YBR021W, strain FUR4, stronger effect = lower value",1.01
same,normalized growth,"locus YBR023C, strain chs3, stronger effect = lower value",0.994
same,normalized growth,"locus YBR171W, strain sec66, stronger effect = lower value",0.981
same,normalized growth,"locus YBR229C, strain ROT2, stronger effect = lower value",0.997
same,normalized growth,"locus YBR231C, strain swc5, stronger effect = lower value",0.974
same,normalized growth,"locus YBR279W, strain paf1, stronger effect = lower value",0.988
same,normalized growth,"locus YCL011C, strain gbp2, stronger effect = lower value",0.968
same,normalized growth,"locus YCL016C, strain dcc1, stronger effect = lower value",1.01
same,normalized growth,"locus YCL029C, strain bik1, stronger effect = lower value",0.972
same,normalized growth,"locus YCL061C, strain MRC1, stronger effect = lower value",1
same,normalized growth,"locus YCL069W, strain vba3, stronger effect = lower value",0.969
same,normalized growth,"locus YCR088W, strain abp1, stronger effect = lower value",1
same,normalized growth,"locus YDL005C, strain med2, stronger effect = lower value",0.97
same,normalized growth,"locus YDL035C, strain GPR1, stronger effect = lower value",0.986
same,normalized growth,"locus YDL040C, strain nat1, stronger effect = lower value",0.986
same,normalized growth,"locus YDL074C, strain BRE1, stronger effect = lower value",0.98
same,normalized growth,"locus YDL101C, strain DUN1, stronger effect = lower value",0.98
same,normalized growth,"locus YDL134C, strain PPH21, stronger effect = lower value",0.989
same,normalized growth,"locus YDL185W, strain tfp1, stronger effect = lower value",0.954
same,normalized growth,"locus YDL192W, strain arf1, stronger effect = lower value",0.974
same,normalized growth,"locus YDR001C, strain nth1, stronger effect = lower value",0.965
same,normalized growth,"locus YDR069C, strain doa4, stronger effect = lower value",0.959
same,normalized growth,"locus YDR101C, strain arx1, stronger effect = lower value",0.973
same,normalized growth,"locus YDR137W, strain rgp1, stronger effect = lower value",0.976
same,normalized growth,"locus YDR150W, strain NUM1, stronger effect = lower value",1
same,normalized growth,"locus YDR159W, strain sac3, stronger effect = lower value",0.969
same,normalized growth,"locus YDR162C, strain NBP2, stronger effect = lower value",0.992
same,normalized growth,"locus YDR195W, strain ref2",0.973
same,normalized growth,"locus YDR297W, strain sur2, stronger effect = lower value",0.996
same,normalized growth,"locus YDR318W, strain mcm21, stronger effect = lower value",0.949
same,normalized growth,"locus YDR334W, strain swr1, stronger effect = lower value",0.897 (active)
same,normalized growth,"locus YDR335W, strain msn5, stronger effect = lower value",0.97
same,normalized growth,"locus YDR388W, stronger effect = lower value",0.973
same,normalized growth,"locus YDR392W, strain spt3, stronger effect = lower value",0.958
same,normalized growth,"locus YDR502C, strain sam2, stronger effect = lower value",0.96
same,normalized growth,"locus YEL003W, strain gim4, stronger effect = lower value",0.964
same,normalized growth,"locus YEL037C, strain rad23, stronger effect = lower value",0.983
same,normalized growth,"locus YEL061C, strain CIN8 (second series), stronger effect = lower value",0.962
same,normalized growth,"locus YEL061C, strain CIN8, stronger effect = lower value",0.996
same,normalized growth,"locus YER015W, strain faa2, stronger effect = lower value",0.977
same,normalized growth,"locus YER016W, strain bim1, stronger effect = lower value",0.984
same,normalized growth,"locus YER110C, stronger effect = lower value",0.971
same,normalized growth,"locus YER111C, strain swi4, stronger effect = lower value",0.995
same,normalized growth,"locus YER155C, strain BEM2 (second series), stronger effect = lower value",0.826 (active)
same,normalized growth,"locus YER155C, strain BEM2, stronger effect = lower value",0.994
same,normalized growth,"locus YER167W, strain BCK2, stronger effect = lower value",0.997
same,normalized growth,"locus YFR010W, strain ubp6, stronger effect = lower value",0.975
same,normalized growth,"locus YGL078C, strain dbp3, stronger effect = lower value",0.984
same,normalized growth,"locus YGL086W, strain mad1, stronger effect = lower value",0.992
same,normalized growth,"locus YGL167C, strain pmr1, stronger effect = lower value",0.983
same,normalized growth,"locus YGL173C, strain kem1, stronger effect = lower value",0.996
same,normalized growth,"locus YGL227W, strain vid30, stronger effect = lower value",0.987
same,normalized growth,"locus YGL240W, strain doc1, stronger effect = lower value",0.965
same,normalized growth,"locus YGL248W, strain PDE1, stronger effect = lower value",0.996
same,normalized growth,"locus YGL253W, strain hxk2, stronger effect = lower value",0.969
same,normalized growth,"locus YGR135W, strain pre9, stronger effect = lower value",0.964
same,normalized growth,"locus YGR252W, strain gcn5, stronger effect = lower value",1.03
same,normalized growth,"locus YHR013C, strain ard1, stronger effect = lower value",0.954
same,normalized growth,"locus YHR027C, strain rpn1, stronger effect = lower value",0.982
same,normalized growth,"locus YHR030C, strain SLT2, stronger effect = lower value",0.986
same,normalized growth,"locus YHR079C, strain IRE1 (second series), stronger effect = lower value",0.96
same,normalized growth,"locus YHR079C, strain IRE1, stronger effect = lower value",0.953
same,normalized growth,"locus YHR094C, strain hxt1, stronger effect = lower value",0.971
same,normalized growth,"locus YHR129C, strain ARP1, stronger effect = lower value",0.995
same,normalized growth,"locus YHR142W, strain chs7, stronger effect = lower value",0.977
same,normalized growth,"locus YHR200W, strain rpn10, stronger effect = lower value",0.967
same,normalized growth,"locus YIL066C, strain RNR3, stronger effect = lower value",0.996
same,normalized growth,"locus YIL073C, strain SPO22, stronger effect = lower value",0.844
same,normalized growth,"locus YIL125W, strain kgd1, stronger effect = lower value",0.956
same,normalized growth,"locus YIR030C, strain dcg1, stronger effect = lower value",0.985
same,normalized growth,"locus YJL092W, strain hpr5, stronger effect = lower value",0.995
same,normalized growth,"locus YJL095W, strain BCK1 (second series), stronger effect = lower value",0.977
same,normalized growth,"locus YJL095W, strain BCK1, stronger effect = lower value",1.04 and 0.981
same,normalized growth,"locus YJL115W, strain asf1, stronger effect = lower value",0.972
same,normalized growth,"locus YJL129C, strain trk1, stronger effect = lower value",0.949
same,normalized growth,"locus YJL134W, strain LCB3, stronger effect = lower value",0.988
same,normalized growth,"locus YJL154C, strain vps35, stronger effect = lower value",0.972
same,normalized growth,"locus YJL164C, strain tpk1, stronger effect = lower value",0.987
same,normalized growth,"locus YJL166W, strain qcr8, stronger effect = lower value",0.983
same,normalized growth,"locus YJL168C, strain set2, stronger effect = lower value",0.974
same,normalized growth,"locus YJL187C, strain SWE1 (second series), stronger effect = lower value",0.991
